Measurements as given in the supplement of paper PMC8728848.
Many of the other results were omitted from the sample, so the strongest signals are more common in it than they were.

Columns and labels:
Test in all cases: glycan array binding signal (z-score within array); higher = stronger binding
Conditions in all cases: glycan notation: IUPAC condensed, linker removed
[1] = target: GlcNAc(a1-3)Gal(b1-4)GlcNAc
Summary of the method: (§1)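 Glycan array data were curated from 3228 arrays in the Consortium for Functional Glycomics database and kept only where the protein sequence was available. Glycan names were converted to IUPAC-condensed notation, and columns mapping to the same glycan were averaged. The binding signal is a within-array Z-score, averaged across arrays of the same protein sequence at different concentrations or buffers and across linkers. Negative Z-scores can be read as non-binding.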

[2] = target: GlcNAc(b1-2)Man(a1-3)[GlcNAc(b1-4)][GlcNAc(b1-2)Man(a1-6)]Man(b1-4)GlcNAc(b1-4)[Fuc(a1-6)]GlcNAc
Summary of the method: as §1

[3] = target: GlcNAc(b1-2)[GlcNAc(b1-6)]Man(a1-6)[GlcNAc(b1-2)Man(a1-3)]Man(b1-4)GlcNAc(b1-4)[Fuc(a1-6)]GlcNAc
Summary of the method: as §1

[4] = target: GlcNAc(b1-3)Gal(b1-4)GlcNAc(b1-3)Gal(b1-4)GlcNAc(b1-2)[GlcNAc(b1-3)Gal(b1-4)GlcNAc(b1-3)Gal(b1-4)GlcNAc(b1-6)]Man(a1-6)[GlcNAc(b1-3)Gal(b1-4)GlcNAc(b1-3)Gal(b1-4)GlcNAc(b1-2)Man(a1-3)]Man(b1-4)GlcNAc(b1-4)[Fuc(a1-6)]GlcNAc
Summary of the method: as §1

[5] = target: GlcNAc(b1-3)Gal(b1-4)GlcNAc(b1-3)Gal(b1-4)GlcNAc(b1-3)Gal(b1-4)GlcNAc(b1-2)Man(a1-3)[GlcNAc(b1-3)Gal(b1-4)GlcNAc(b1-3)Gal(b1-4)GlcNAc(b1-3)Gal(b1-4)GlcNAc(b1-2)Man(a1-6)]Man(b1-4)GlcNAc(b1-4)GlcNAc
Summary of the method: as §1

[6] = target: Kdn(a2-3)Gal(b1-3)GalNAc
Summary of the method: as §1

[7] = target: Man(a1-2)Man(a1-2)Man(a1-3)Man
Summary of the method: as §1

[8] = target: Man(a1-3)[Man(a1-6)]Man(b1-4)GlcNAc(b1-4)[Fuc(a1-6)]GlcNAc
Summary of the method: as §1

[9] = target: Neu5Ac(a2-3)Gal(b1-3)[Neu5Ac(a2-6)]GalNAc
Summary of the method: as §1

[10] = target: Neu5Ac(a2-3)Gal(b1-3)]Neu5Ac(a2-3)Gal(b1-4)]GlcNAc
Summary of the method: as §1

[11] = target: Neu5Ac(a2-3)Gal(b1-4)GlcNAc(b1-2)Man(a1-3)[Neu5Ac(a2-3)Gal(b1-4)GlcNAc(b1-2)Man(a1-6)]Man(b1-4)GlcNAc(b1-4)[Fuc(a1-6)]GlcNAc
Summary of the method: as §1

[12] = target: Neu5Ac(a2-3)Gal(b1-4)GlcNAc(b1-2)[Neu5Ac(a2-3)Gal(b1-4)GlcNAc(b1-4)]Man(a1-3)[GlcNAc(b1-4)][Neu5Ac(a2-3)Gal(b1-4)GlcNAc(b1-2)[Neu5Ac(a2-3)Gal(b1-4)GlcNAc(b1-6)]Man(a1-6)]Man(b1-4)GlcNAc(b1-4)GlcNAc
Summary of the method: as §1

[13] = target: Neu5Ac(a2-3)Gal(b1-4)GlcNAc(b1-2)[Neu5Ac(a2-3)Gal(b1-4)GlcNAc(b1-4)]Man(a1-3)[GlcNAc(b1-4)][Neu5Ac(a2-3)Gal(b1-4)GlcNAc(b1-4)Man(a1-6)]Man(b1-4)GlcNAc(b1-4)GlcNAc
Summary of the method: as §1

[14] = target: Neu5Ac(a2-3)Gal(b1-4)GlcNAc(b1-6)GalNAc
Summary of the method: as §1

[15] = target: Neu5Ac(a2-3)Gal(b1-4)[Fuc(a1-3)]GlcNAc
Summary of the method: as §1

[16] = target: Neu5Ac(a2-3)Gal(b1-4)[Fuc(a1-3)]GlcNAc(b1-3)GalNAc
Summary of the method: as §1

[17] = target: Neu5Ac(a2-3)Gal6S(b1-4)GlcNAc
Summary of the method: as §1

[18] = target: Neu5Ac(a2-6)Gal(b1-4)GlcNAc(b1-2)Man(a1-3)Man(b1-4)GlcNAc(b1-4)GlcNAc
Summary of the method: as §1

[19] = target: Neu5Ac(a2-6)Gal(b1-4)GlcNAc(b1-3)Gal(b1-4)GlcNAc(b1-3)Gal(b1-4)GlcNAc(b1-2)Man(a1-3)[Neu5Ac(a2-6)Gal(b1-4)GlcNAc(b1-3)Gal(b1-4)GlcNAc(b1-3)Gal(b1-4)GlcNAc(b1-2)Man(a1-6)]GalNAc
Summary of the method: as §1

[20] = target: Neu5Ac(a2-6)Gal(b1-4)GlcNAc(b1-6)[Gal(b1-3)]GalNAc
Summary of the method: as §1

[21] = target: Neu5Ac(a2-6)Gal(b1-4)GlcNAc6S
Summary of the method: as §1

[22] = target: Neu5Ac(a2-6)GlcNAc(b1-4)GlcNAc
Summary of the method: as §1

[23] = target: Neu5Ac(a2-8)Neu5Ac(a2-3)Gal(b1-3)GalNAc(b1-4)[Neu5Ac(a2-3)]Gal(b1-4)Glc
Summary of the method: as §1

[24] = target: Neu5Ac(a2-8)Neu5Ac(a2-3)[Gal(b1-3)GalNAc(b1-4)]Gal(b1-4)Glc
Summary of the method: as §1

[25] = target: Neu5Gc(a2-8)Neu5Gc(a2-3)Gal(b1-4)GlcNAc
Summary of the method: as §1

[26] = target: Neu5Gc(a2-8)Neu5Gc(a2-6)Gal(b1-4)GlcNAc
Summary of the method: as §1

B1: Erv41-EDTA (Saccharomyces cerevisiae), Q04651 (protein)
chain: MKFLVNVALVFMVVYISYIYAAAPEHHHHHHDYDIPTTENLYFQGAMGYIDQQYVVDSQVRDTVQINMDIYVNTKCDWLQINVRDQTMDRKLVLEELQLEEMPFFIPYDTKVNDINEIITPELDEILGEAIPAEFREKLDTRSFFDESDPNKAHLPEFNGCHVFGSIPVNRVSGELQITAKSLGYVASRKAPLEELKFNHVINEFSFGDFYPYIDNPLDNTAQFNQDEPLTTYVYYTSVVPTLFKKLGAEVDTNQYSVNDYRYLYKDVAAKGDKMPGIFFKYNFEPLSIVVSDVRL
[1]
  glycan array binding signal (z-score): -0.577
[2]
  glycan array binding signal (z-score): 0.162
[3]
  glycan array binding signal (z-score): 2.54
[4]
  glycan array binding signal (z-score): 1.25
[5]
  glycan array binding signal (z-score): 0.272
[6]
  glycan array binding signal (z-score): 0.349
[7]
  glycan array binding signal (z-score): -0.638
[8]
  glycan array binding signal (z-score): -0.081
[9]
  glycan array binding signal (z-score): -0.609
[10]
  glycan array binding signal (z-score): -0.585
[11]
  glycan array binding signal (z-score): 2.09
[12]
  glycan array binding signal (z-score): 1.18
[13]
  glycan array binding signal (z-score): -0.72
[14]
  glycan array binding signal (z-score): -0.767
[15]
  glycan array binding signal (z-score): 0.162
[16]
  glycan array binding signal (z-score): 1.5
[17]
  glycan array binding signal (z-score): 0.025
[18]
  glycan array binding signal (z-score): 1.97
[19]
  glycan array binding signal (z-score): 2.65
[20]
  glycan array binding signal (z-score): 0.134
[21]
  glycan array binding signal (z-score): -0.865
[22]
  glycan array binding signal (z-score): 0.004
[23]
  glycan array binding signal (z-score): -0.348
[24]
  glycan array binding signal (z-score): 1.35
[25]
  glycan array binding signal (z-score): 0.393
[26]
  glycan array binding signal (z-score): 1.14
